B2AR arrestin: agonists driving beta-arrestin recruitment to human beta2-adrenergic receptor. actives 0.02% (n = 330,000). Potency, µM (titrated, usually from 46.1 µM), hits mostly activators. beta-arrestin recruitment to beta2AR, cell-based reporter. P07550; note: nearly all actives have a fitted effect of over 65% in size
Glioma ERSR ind: inducers of ER stress response in human glioma cells; U87-MG GRP78 promoter luciferase reporter, 16 h; actives 0.02% (n = 420,000); Potency, µM, usual class: activators; note: series mostly up to about 76 µM; nearly all actives have a fitted effect of over 35% in size
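Stably transfected U87-MG glioma cells carrying a GRP78-based luciferase sensor; 16 h compound incubation. Luminescence end-point read 10 min after Bright-Glo addition at room temperature.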
Pin1 inhibitor: blocks the human prolyl isomerase Pin1; Potency, µM (series often up to 115 µM), usual class: inhibitors; actives 0.009% (n = 390,000); AID 504891; Pin1 FP peptide displacement, HiFluor488, 10 min; Q13526; active = well fitted inhibition curve with a large enough effect in the polarisation, with a control signal flat, not every such curve was filed as active; inconclusive = small, poorly fitted or top-dose-only effect, or effect the other way, or a change in a side signal; inactive = no such curve, though single readings can be large or run the other way; the % refers to the polarisation
Target sequence (Q13526 whole entry, looked up): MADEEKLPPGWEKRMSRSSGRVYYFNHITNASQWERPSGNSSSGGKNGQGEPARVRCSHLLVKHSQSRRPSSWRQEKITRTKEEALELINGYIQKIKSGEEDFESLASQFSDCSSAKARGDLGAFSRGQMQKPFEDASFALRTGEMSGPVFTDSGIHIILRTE
Anesthetic bind: binds horse apoferritin like a general anesthetic | AID 485281 | actives 0.074% (n = 350,000) | apoferritin/1-aminoanthracene competitive binding, fluorescence | Potency, µM (highest dose often 77.5 µM), usual class: inhibitors; note: nearly all actives have a fitted effect of over 20% in size
Target sequence (P02791 2-175 limits assumed): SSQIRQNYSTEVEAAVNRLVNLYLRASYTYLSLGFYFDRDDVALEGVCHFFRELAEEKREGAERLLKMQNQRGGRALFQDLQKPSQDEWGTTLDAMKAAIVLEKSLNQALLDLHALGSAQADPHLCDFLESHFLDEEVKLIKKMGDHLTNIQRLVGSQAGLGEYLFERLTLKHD
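Probe: 1-aminoanthracene (50% saturated, PBS). Protein: horse-spleen apoferritin, 10 uM. Incubation: 10 min, room temperature. Detection: 380 nm excitation, 535 nm emission. Analysis: normalized response, four-parameter Hill.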
RGS4 inh: inhibitors of human regulator of G protein signaling 4. P49798. Transcreener GDP fluorescence polarization, RGS4-accelerated GTP hydrolysis. Potency, µM (titrated, usually from 114 µM), usual class: inhibitors. actives 0.039% (n = 390,000). AID 504845; note: nearly all actives have a fitted effect of over 75% in size
Target sequence (P49798 whole entry, looked up): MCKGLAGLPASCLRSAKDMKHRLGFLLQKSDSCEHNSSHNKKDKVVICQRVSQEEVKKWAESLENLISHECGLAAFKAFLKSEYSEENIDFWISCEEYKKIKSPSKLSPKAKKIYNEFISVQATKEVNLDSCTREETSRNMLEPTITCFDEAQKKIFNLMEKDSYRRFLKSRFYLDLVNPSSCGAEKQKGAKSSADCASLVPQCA
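MLSMR compounds (23 nl, pin-transferred) preincubated 10 min at room temperature with a 500nM (2x) first reagent, then RGS4 at 900nM (2x) plus Transcreener GDP mix added; fluorescence polarization (620/688 nm) read before and after 90 min at 30 °C.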
Mm-Cpn inhibitor: blocks the Methanococcus maripaludis chaperonin Mm-Cpn; purified Mm-Cpn ATPase, ADP Transcreener TR-FRET; Potency, µM (top dose mostly 76.9 µM), actives largely listed as inhibitors; actives 0.031% (n = 330,000); note: nearly all actives have a fitted effect of over 80% in size
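Compound-treated chaperonin, 25 nM final, turns over 10 uM ATP at 37°C for 30 min following a 10 min preincubation; ADP generated competes with ADP-d2 for Eu-cryptate antibody, lowering FRET.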
Numbers stand for hits; n = inactive; u = inconclusive; x = no result given; ! = a repeat was not active; [ ] = remark or other dose. Only some compounds are listed: those with a hit (about 0.17% of all), similar ones and a draw of the others. Unless noted, calls come from the whole dose curve; as a rule, active = well fitted curve in the direction sought with a large enough effect; inconclusive = small, poorly fitted or top-dose-only effect, or another doubt; inactive = no such curve, though single readings can be large; an effect the other way counts as inactive or inconclusive.

SMILES | B2AR arrestin | Glioma ERSR ind | Pin1 inhibitor | Anesthetic bind | RGS4 inh | Mm-Cpn inhibitor
O=C(COc1ccccc1O)c1cccs1 | n | n | n | 28µM | n | n
COc1ccc(-c2csc(N3CCC(C(N)=O)CC3)n2)cc1OC | x | x | n | x | x | x
CN(C)c1cccc(N2CCN(c3nn4c(=O)c5ccccc5nc4s3)CC2)c1 | x | x | n | x | x | x
COc1ccccc1C1SCCN1S(C)(=O)=O (stereo not drawn) | n | n | n | 11.2µM | n | n
CCCCC/C=C\C/C=C\CCCCCCCC(N)=O | x | n | x | n | 24µM | x
CCC(=O)c1ccc(OCC(=O)OCC(=O)NC2CCCCCCC2)cc1 | n | n | n | 5.62µM | n | n
O=S1(=O)N=C(Oc2ccc(Cl)cc2)c2ccccc21 | x | x | n | x | x | x
CCCCCCCC[n+]1cccc(C(=O)N(CC)CC)c1 | n | n | n | n | n | n
O=C(O)CN1C(=O)/C(=C\c2cn(-c3ccccc3)nc2-c2ccccc2)SC1=S | n | n | 43µM | n | u | n
Nc1ccc(C23CC4CC(CC(CO)(C4)C2)C3)cc1 | n | n | n | u | n | n
N=c1c[n+](N2CCOCC2)[n-]o1 | n | n | n | n | 19µM! | n
Cc1ccc2nc(-c3cccnc3SCC(=O)N3c4ccccc4CC3C)[nH]c2c1 (stereo not drawn) | n | n | n | n | n | 50.1µM
CNc1cccc(S(=O)(=O)N2CCCN(S(=O)(=O)c3ccc4c(c3)OCCO4)CC2)c1 | x | x | n | x | x | x
CN(C)c1cccc(-c2ncnc(N3CCC(C(N)=O)CC3)n2)c1 | x | x | n | x | x | x
O=c1c2[nH]c3cc(Br)sc3c2cnn1Cc1ccccc1F | x | x | n | x | x | x
CCOc1ccc(NC(=O)Cn2nnc3c(cnn3-c3ccc(F)cc3)c2=O)cc1 | n | n | n | n | n | n
NS(=O)(=O)c1cccnc1Nc1ccc(Cl)c(Cl)c1 | n | n | n | 8.91µM | n | n
COc1ccc(CC(=O)NNC(=O)COc2ccc3ccccc3c2)cc1 | n | n | n | n | n | 39.8µM
O=C(Cn1nnc2c(cnn2-c2ccc(F)cc2)c1=O)OC1CCCCC1 | n | n | n | 13µM | n | n
C/C(N)=C(/C#N)C(=O)COC(=O)CC1CCCC1 | n | n | n | u | n | n
N=c1c2c(ncn1-c1ccccc1)Oc1ccc3ccccc3c1C2c1ccc2c(c1)OCO2 (stereo not drawn) | x | x | n | x | x | x
COc1ccc(-c2c(-c3ccccc3OC)sc3ccccc23)cc1C=O | n | n | n | x | n | u
CC(C)COc1ccc(-c2nn(-c3ccccc3)cc2/C=C2/SC(=S)N(CC(=O)O)C2=O)cc1 | n | n | n | n | n | n
CCCCCCCCCCCCCCCC[n+]1cccc(C(=O)N(CC)CC)c1 | n | n | n | 15.8µM | n | n
CN(C)c1cccc(-c2ncc(F)c(N3CCC(C(N)=O)CC3)n2)c1 | x | x | n | x | x | x
SMILES | B2AR arrestin | Glioma ERSR ind | Pin1 inhibitor | Anesthetic bind | RGS4 inh | Mm-Cpn inhibitor
C/C(N)=C(/C#N)C(=O)COC(=O)C1CCC(C(C)(C)C)CC1 (stereo not drawn) | n | n | n | 35µM | n | n
O=C(Oc1ccccc1C(=O)Nc1ccccc1)c1ccc(Br)c([N+](=O)[O-])c1 | n | 31.6µM | n | n | n | n
COc1ccc(-c2nc3ccc(Cl)cc3c(=O)n2Cc2ccccc2)cc1COc1ccc(NC(C)=O)cc1 | x | x | n | x | x | x
Cc1ccc([S+](=O)([O-])Nc2nn3c(=O)c4ccccc4nc3s2)cc1C | x | x | n | x | x | x
S=C(NCCCc1cnc[nH]1)NCCN(Cc1ccc(Cl)c(Cl)c1)c1ccc(Br)cn1 | x | x | n | x | x | x
Nc1ccc(C23CC4CC(CC(O)(C4)C2)C3)cc1 | n | n | n | 14µM | n | n
Cc1cccc(C(=O)NC(=S)NNC(=O)c2cccs2)c1 | n | n | n | n | u | n
O=c1ccc(-c2ccccc2)nn1Cc1ccc(Cl)cc1 | x | n | n | x | n | x
O=Cc1cccn1Cc1ccc(Cl)cc1Cl | n | n | n | 14µM | n | n
CCOc1ccc2nc(N3C(=O)CNC3=S)sc2c1 | 3.98µM | n | n | n | n | n
O=C(COc1ccccc1)Nc1nc(-c2ccc(S(=O)(=O)N3CCOCC3)cc2)cs1 | n | n | n | n | u | u
O=C(NCc1ccccc1)n1cc(P(=S)(c2ccccc2)c2ccccc2)c2ccccc21 | x | x | n | x | x | x
O=C(c1ccccc1O)N(Cc1cccs1)Cc1cccs1 | x | x | n | x | x | x
CS(=O)(=O)Nc1ccc([N+](=O)[O-])cc1OC1CCCCC1 | x | n | x | n | 8.4µM! | x
O=c1c2ccccc2nc(-c2ccccc2O)n1Cc1ccccc1 | x | x | n | x | x | x
C=CCN(CC=C)S(=O)(=O)c1ccc(NC(=S)NC(=O)c2ccco2)cc1 | n | n | u | 18µM | n | n
S=C(c1cn(CCOc2cccc3ccccc23)c2ccccc12)N1CCCC1 | n | n | u | n | n | 50.1µM
O=c1[nH]c2ccccc2n1CCC1CCCCC1 | n | n | n | 28.2µM | n | n
CC1(C)CCC2=C(O1)c1ccccc1C(=O)C2=O | x | n | x | x | 15µM | x
COc1cc(Cn2ncc3c4sc(C)cc4n(C)c3c2=O)cc(OC)c1 | x | x | n | x | x | x
COc1cccc(CNC(=O)Cn2nc(-c3ccc(C)cc3)ccc2=O)c1 | x | n | n | u | n | x
CC(C)NC(=O)CNc1ccc(C(F)(F)F)cc1[N+](=O)[O-] | n | n | n | n | n | n
C/C(N)=C(/C#N)C(=O)COC(=O)CC12CC3CC(CC(C3)C1)C2 | n | n | n | 18µM | u | n
Cc1ccc(-c2nnc(N3CCC(C(N)=O)CC3)s2)cc1 | x | x | n | x | x | x
COC(=O)COc1ccc(S(=O)(=O)NCCC2=CCCCC2)cc1C | n | n | n | 5.62µM | n | n
C=CCSc1nnc(NC(=O)C2CSC3(C)CCC(=O)N23)s1 (stereo not drawn) | n | n | n | x | n | n
CN1CCN(c2cccc(Nc3nn4c(=O)c5ccc(Br)cc5nc4s3)c2)CC1 | x | x | n | x | x | x
Cc1ccc(C(=O)Nc2nc(-c3ccccn3)cs2)o1 | n | n | n | n | n | n
